Measurements taken from PubChem BioAssay (NCATS).
Results filed as inconclusive are left out. The source made the active and inactive calls. Unless noted, the call rests on the fitted dose curve; in most records, active means well fitted curve in the direction sought with a large enough effect; inconclusive means small, poorly fitted or top-dose-only effect, or another doubt; inactive means no such curve, though single readings can be large; an effect the other way counts as inactive or inconclusive.

Tests used:
[1] = qHTS assay for small molecule disruptors of the mitochondrial membrane potential - 1 hr assay (AID 651754; calls by dose curve; further: on the % scale 0 is the no-effect control and ±100 the full control effect; nearly all actives have a fitted effect of over 35% in size)
Summary of the method: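 HepG2 cells, attached overnight at 37C, were exposed to compound or DMSO vehicle for 1 hr at 37C, 5% CO2, then stained with Mito-MPS dye for 30 min. Red aggregate versus green monomer fluorescence reports membrane potential.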

[2] = qHTS assay for small molecule disruptors of the mitochondrial membrane potential - 5 hr assay (AID 651755; calls by dose curve; further: on the % scale 0 is the no-effect control and ±100 the full control effect; nearly all actives have a fitted effect of over 40% in size)
Summary of the method: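 HepG2, 2,000 cells/well, overnight attach; cpd or DMSO 5 hr, 37C/5% CO2; Mito-MPS 30 min 37C; fluor 490/535 + 540/590 nm.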

[3] = target: Tumor necrosis factor (Homo sapiens) (UniProt P01375); test: qHTS assay to identify small molecules that stimulate Tumor Necrosis Factor-alpha (TNF-alpha) secretion (AID 651757; active means well fitted curve in the direction sought with a large enough effect in the signal ratio; the % refers to the signal ratio; further: 0% is about no effect)
Summary of the method: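 THP-1 cells were exposed to compounds for 17 hrs at 37 C, after which secreted TNF-alpha was measured by homogeneous HTRF (TR-FRET) using cryptate- and XL665-labeled anti-TNF-alpha antibodies, read after 3 hr at room temperature.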

[4] = qHTS assay to identify small molecules that stimulate interleukin-8 (IL-8) secretion (AID 651758; active means well fitted activation curve with a large enough effect in the signal ratio; the % refers to the signal ratio; further: 0% is about no effect)
Summary of the method: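 Secreted IL-8 measured by TR-FRET sandwich (cryptate and XL665 antibodies) from THP-1 cells exposed to compound overnight (16 hrs, 37 C).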

[5] = target: Peroxisome proliferator-activated receptor alpha (Homo sapiens) (UniProt Q07869); test: qHTS assay for small molecule agonists of the peroxisome proliferator-activated receptor alpha (PPARalpha) signaling pathway (AID 651778); conditions: PathHunter PPARalpha complementation, chemiluminescence, 6 h; active compounds read high; further: % of control where 0% means no effect
Summary of the method: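 Chemiluminescence from complemented enzyme reported PPARalpha activation in cells after 6 hr of compound treatment at 37 C. The detection reagent was incubated for 60 min at room temperature, and compounds were scored as agonists.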

[6] = target: Nuclear receptor ROR-gamma (Homo sapiens) (UniProt P51449); test: qHTS assay for small molecule antagonists of the retinoid-related orphan receptor gamma (ROR-gamma) signaling pathway (AID 651802); further: series mostly up to about 92 µM; on the % scale 0 is the no-effect control and ±100 the full control effect; nearly all actives have a fitted effect of over 60% in size
Summary of the method: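 CHO cells carrying TET-inducible ROR-gamma and an ROR response element–luciferase reporter were exposed to compound, then induced with doxycycline. After 16hr at 37C, luminescence was read; lower signal indicates antagonism.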

[7] = qHTS assay for small molecule agonists of the antioxidant response element (ARE) signaling pathway measured by Nrf2-dependant transcriptional activity (AID 720636; active means well fitted curve in the direction sought with a large enough effect in the repeat runs; an effect the other way counts as inactive or inconclusive;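 further: HepG2 cells with an ARE-driven luciferase reporter; % of control where 0% means no effect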)
Summary of the method: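 HepG2 ARE-luc reporter line, 1% dialyzed FBS; 6 hr attachment at 37 C, compound pinned in, 16 hr at 37 C/5% CO2; ONE-Glo, 30 min RT, luminescence read.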

[8] = qHTS assay for small molecule antagonists of the retinoid-related orphan receptor gamma (ROR-gamma) signaling pathway - cell viability counter screen (AID 720652; active means well fitted curve in the direction sought with a large enough effect in the repeat runs; an effect the other way counts as inactive or inconclusive;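 further: series mostly up to about 92 µM; compound exposure lasted 16 hr before ATP read; on the % scale 0 is the no-effect control and ±100 the full control effect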)
Summary of the method: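 Counter screen in CHO cells carrying TET-inducible ROR-gamma and an ROR response element-luciferase reporter; cells plated 5 hr, compound pinned, doxycycline added, then 16 hr at 37 C. Viability read as intracellular ATP by CellTiter-Glo luminescence.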

[9] = qHTS assay for small molecule agonists of the antioxidant response element (ARE) signaling pathway measured by Nrf2-dependant transcriptional activity - cell viability counter screen (AID 720653; active means well fitted curve in the direction sought with a large enough effect in the repeat runs; an effect the other way counts as inactive or inconclusive; further: on the % scale 0 is the no-effect control and ±100 the full control effect); conditions: ARE-bla HepG2 viability, CellTiter-Glo ATP luminescence, 16 h; active compounds read low
Summary of the method: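 Cytotoxicity counter screen: intracellular ATP quantified by CellTiter-Glo luminescence in the same ARE-bla HepG2 plates, after 16 h compound exposure and a 2 h beta-lactamase substrate step.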

[10] = qHTS assay for cell viability of HEK293 cells (AID 743288); conditions: ATP luminescence (CellTiter-Glo), 18 h, active compounds read low; further: on the % scale 0 is the no-effect control and ±100 the full control effect; nearly all actives have a fitted effect of over 50% in size
Summary of the method: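 Environmental chemicals tested in qHTS format against parental HEK293 cells; 18 h treatment, 37 C; read-out ATP luminescence (CellTiter-Glo), 30 min RT development.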

[11] = qHTS assay for cell viability of the p53RE-bla HCT-116 cell line (AID 743292); further: on the % scale 0 is the no-effect control and ±100 the full control effect; nearly all actives have a fitted effect of over 55% in size
Summary of the method: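 Luminescent ATP quantitation (CellTiter-Glo) served as the viability read-out; reagent was added after 16 h compound exposure at 37 C and read after 30 min at room temperature. Cells: p53RE-bla HCT-116, 4,000 per well.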

[12] = target: Nuclear receptor subfamily 1 group I member 2 (Rattus norvegicus) (UniProt Q9R1A7); test: qHTS assay for small molecule activators of the rat pregnane X receptor (rPXR) signaling pathway (AID 651751; call rule not given here; further: 0% is about no effect); conditions: rPXR reporter cells, luciferase (One-Glo), 24 h
[13] = qHTS assay for small molecule activators of the human pregnane X receptor (PXR) signaling pathway (AID 720659; call rule not given here; further: 0% is about no effect)
[14] = qHTS assay for environmental chemicals that activate the Aryl hydrocarbon Receptor (AhR) signaling pathway (AID 651777); conditions: 1A2-DRE human hepatoma cells, luciferase, 24 h; activation: active compounds read high; further: % of control where 0% means no effect; nearly all actives have a fitted effect of over 15% in size
Summary of the method: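 Luminescence read-out: One-Glo added for 30 min at RT after 24 hr compound treatment (37 C, 5% CO2) of human hepatoma cells expressing a DRE/CYP1A2 promoter–luciferase reporter; increased signal indicates AhR activation.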

Chain of Nuclear receptor ROR-gamma (Homo sapiens) (P51449 whole entry, looked up): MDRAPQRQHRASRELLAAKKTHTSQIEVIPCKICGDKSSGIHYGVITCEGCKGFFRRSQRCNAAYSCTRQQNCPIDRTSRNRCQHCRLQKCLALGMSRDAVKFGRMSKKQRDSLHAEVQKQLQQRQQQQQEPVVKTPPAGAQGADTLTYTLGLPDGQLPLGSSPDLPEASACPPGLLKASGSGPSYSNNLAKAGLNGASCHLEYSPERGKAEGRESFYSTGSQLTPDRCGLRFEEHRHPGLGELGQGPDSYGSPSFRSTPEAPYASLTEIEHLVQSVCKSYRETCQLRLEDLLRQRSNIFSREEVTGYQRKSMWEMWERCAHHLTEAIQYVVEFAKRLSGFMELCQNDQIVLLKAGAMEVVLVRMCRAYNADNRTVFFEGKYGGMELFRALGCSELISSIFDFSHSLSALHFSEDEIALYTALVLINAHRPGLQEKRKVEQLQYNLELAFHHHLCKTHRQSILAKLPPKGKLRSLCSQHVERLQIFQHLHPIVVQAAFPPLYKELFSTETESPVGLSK
Chain of Tumor necrosis factor (Homo sapiens) (P01375 whole entry, looked up): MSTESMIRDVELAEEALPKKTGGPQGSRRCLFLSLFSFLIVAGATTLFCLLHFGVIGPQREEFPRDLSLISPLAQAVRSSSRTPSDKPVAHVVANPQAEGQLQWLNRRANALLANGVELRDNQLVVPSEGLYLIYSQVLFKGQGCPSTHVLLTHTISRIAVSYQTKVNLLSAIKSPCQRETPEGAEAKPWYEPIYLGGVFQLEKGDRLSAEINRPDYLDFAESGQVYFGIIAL
Chain of Nuclear receptor subfamily 1 group I member 2 (Rattus norvegicus) (Q9R1A7 whole entry, looked up): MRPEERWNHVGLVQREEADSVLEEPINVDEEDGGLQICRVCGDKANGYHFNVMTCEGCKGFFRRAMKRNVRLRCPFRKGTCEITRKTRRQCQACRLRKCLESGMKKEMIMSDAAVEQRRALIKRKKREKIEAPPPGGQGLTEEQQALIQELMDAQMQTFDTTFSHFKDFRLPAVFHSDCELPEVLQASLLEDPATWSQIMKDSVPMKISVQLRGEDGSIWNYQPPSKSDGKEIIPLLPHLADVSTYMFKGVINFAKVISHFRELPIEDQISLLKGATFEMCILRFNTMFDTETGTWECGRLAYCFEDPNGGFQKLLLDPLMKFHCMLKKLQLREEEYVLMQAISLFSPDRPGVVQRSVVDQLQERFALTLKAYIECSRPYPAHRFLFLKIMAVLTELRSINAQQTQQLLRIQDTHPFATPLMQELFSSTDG
Chain of Peroxisome proliferator-activated receptor alpha (Homo sapiens) (Q07869 whole entry, looked up): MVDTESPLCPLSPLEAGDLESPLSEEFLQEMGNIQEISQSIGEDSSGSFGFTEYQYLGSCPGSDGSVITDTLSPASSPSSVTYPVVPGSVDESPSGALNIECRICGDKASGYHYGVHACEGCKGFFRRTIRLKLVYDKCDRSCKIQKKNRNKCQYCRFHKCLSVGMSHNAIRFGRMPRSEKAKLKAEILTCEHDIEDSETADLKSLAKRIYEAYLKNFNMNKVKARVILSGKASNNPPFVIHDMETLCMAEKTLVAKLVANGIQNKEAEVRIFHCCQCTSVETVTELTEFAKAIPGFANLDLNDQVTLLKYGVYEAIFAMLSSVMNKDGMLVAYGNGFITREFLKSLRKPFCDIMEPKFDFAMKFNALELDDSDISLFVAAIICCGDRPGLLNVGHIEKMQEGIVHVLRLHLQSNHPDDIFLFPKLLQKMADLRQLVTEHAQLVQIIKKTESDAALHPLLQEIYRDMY

O=C(Cl)c1cccc([N+](=O)[O-])c1
inactive: Potency [1] | Potency [2] | Potency [3] | Potency [4] | max response [5] -2.24% | Potency [6] | outcome [7] | Potency [8] | max response [9] -1.32% | max response [10] -15.1% | Potency [11] | max response [12] -6.23% | outcome [13]

Nc1ccc(F)cc1F
inactive: Potency [1] | Potency [2] | Potency [3] | Potency [4] | activation [14] -1.74% | Potency [6] | outcome [7] | Potency [8] | max response [10] -2.02% | Potency [11] | max response [12] 3.66% | outcome [13]

OC/C(Br)=C(\Br)CO
inactive: Potency [1] | Potency [2] | Potency [3] | Potency [4] | activation [14] -1.6% | Potency [6] | outcome [7] | Potency [8] | max response [10] 0.0424% | Potency [11] | max response [12] 0.247% | outcome [13]

Cc1cccc(C)c1
inactive: Potency [1] | Potency [2] | Potency [3] | Potency [4] | activation [14] 0.25% | max response [5] 1.06% | outcome [7] | Potency [8] | max response [10] 7.2% | Potency [11] | max response [12] -3.48% | outcome [13]

O=C(O)c1c(Cl)cccc1Cl
inactive: Potency [1] | Potency [2] | Potency [3] | Potency [4] | max response [5] 0.175% | Potency [6] | outcome [7] | Potency [8] | max response [9] -7.83% | max response [10] -0.226% | Potency [11] | max response [12] -2.07% | outcome [13]

CC(=O)Nc1ccccc1C
inactive: Potency [1] | Potency [2] | Potency [3] | Potency [4] | activation [14] -0.35% | outcome [7] | Potency [8] | max response [9] -6.99% | max response [10] -9.82% | Potency [11] | max response [12] -0.909% | outcome [13]

Cc1cc(C(=O)O)ccc1[N+](=O)[O-]
inactive: Potency [1] | Potency [2] | Potency [3] | Potency [4] | activation [14] 1.35% | max response [5] -0.276% | outcome [7] | Potency [8] | max response [9] -1.45% | max response [10] -12% | Potency [11] | max response [12] -5.59% | outcome [13]

C=C(C)C(=O)OCC(C)O (centres undefined)
inactive: Potency [1] | Potency [2] | Potency [3] | Potency [4] | Potency [6] | outcome [7] | Potency [8] | max response [10] -4.55% | Potency [11] | max response [12] -4.2% | outcome [13]

Cc1cccc([N+](=O)[O-])c1C(=O)O
inactive: Potency [1] | Potency [2] | Potency [3] | Potency [4] | activation [14] -0.538% | Potency [6] | outcome [7] | Potency [8] | max response [9] 0.554% | max response [10] -0.404% | Potency [11] | max response [12] 12.6% | outcome [13]

O=Cc1ccc(Cl)cc1
inactive: Potency [1] | Potency [2] | Potency [3] | Potency [4] | max response [5] -4.56% | Potency [6] | outcome [7] | Potency [8] | max response [10] -6.94% | Potency [11] | max response [12] -2.77% | outcome [13]

COC(=O)CCC(=O)OC
inactive: Potency [1] | Potency [2] | Potency [3] | Potency [4] | max response [5] 7.56% | Potency [6] | outcome [7] | Potency [8] | max response [9] -12.8% | max response [10] 2.75% | Potency [11] | max response [12] 1.71% | outcome [13]

O=Cc1ccc(CO)o1
inactive: Potency [1] | Potency [2] | Potency [3] | Potency [4] | max response [5] -3.35% | Potency [6] | outcome [7] | Potency [8] | max response [9] -0.711% | max response [10] 6.14% | Potency [11] | max response [12] 1.25% | outcome [13]

Nc1ccccc1[N+](=O)[O-]
inactive: Potency [1] | Potency [2] | Potency [3] | activation [14] -0.331% | max response [5] -3.89% | Potency [6] | outcome [7] | Potency [8] | max response [10] -7.67% | Potency [11] | max response [12] -0.731% | outcome [13]

Cc1nc2ccc(Cl)cc2[nH]1
inactive: Potency [1] | Potency [2] | Potency [3] | activation [14] 3.58% | max response [5] -1.28% | Potency [6] | outcome [7] | Potency [8] | max response [9] -4.37% | max response [10] 5.07% | Potency [11] | max response [12] -1.68% | outcome [13]
